FXN GAA850 act: increases GAA850 frataxin promoter reporter activity. HEK293 lucGAA850 FXN promoter luciferase reporter, 24 h; percent of 10 µM SAHA response. activation, % at 6 µM. 0.56% of 360,000 active;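 active means activation above the average of all compounds screened plus 3 SD, cutoff fixed separately per campaign, cut at about 7.5% in these data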;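 further: 0% = DMSO wells and 100% = 10 µM SAHA wells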
MITF TRPM1 HTS: increases MITF-driven TRPM1 promoter luciferase signal | SK-MEL-5 TRPM1-promoter luciferase, 24 h; % of positive control, neutral wells = 0 | activation, % at 12.5 µM | 0.75% of 300,000 active | AID 588334;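 active means mean activation of at least 80% with every replicate also reaching 80%; inconclusive means mean reaches 80% but some replicate falls short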;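 further: 0% = neutral control wells and 100% = parthenolide positive control wells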
AHR act: activators of human aryl hydrocarbon receptor; P35869; AHR-responsive luciferase reporter cells, luminescence; activation, % at 5 µM; 2.5% of 320,000 active; in the data active means activation above about 47%;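 further: 0% = vehicle wells and 100% = reference agonist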
Target sequence (P35869 whole entry, looked up): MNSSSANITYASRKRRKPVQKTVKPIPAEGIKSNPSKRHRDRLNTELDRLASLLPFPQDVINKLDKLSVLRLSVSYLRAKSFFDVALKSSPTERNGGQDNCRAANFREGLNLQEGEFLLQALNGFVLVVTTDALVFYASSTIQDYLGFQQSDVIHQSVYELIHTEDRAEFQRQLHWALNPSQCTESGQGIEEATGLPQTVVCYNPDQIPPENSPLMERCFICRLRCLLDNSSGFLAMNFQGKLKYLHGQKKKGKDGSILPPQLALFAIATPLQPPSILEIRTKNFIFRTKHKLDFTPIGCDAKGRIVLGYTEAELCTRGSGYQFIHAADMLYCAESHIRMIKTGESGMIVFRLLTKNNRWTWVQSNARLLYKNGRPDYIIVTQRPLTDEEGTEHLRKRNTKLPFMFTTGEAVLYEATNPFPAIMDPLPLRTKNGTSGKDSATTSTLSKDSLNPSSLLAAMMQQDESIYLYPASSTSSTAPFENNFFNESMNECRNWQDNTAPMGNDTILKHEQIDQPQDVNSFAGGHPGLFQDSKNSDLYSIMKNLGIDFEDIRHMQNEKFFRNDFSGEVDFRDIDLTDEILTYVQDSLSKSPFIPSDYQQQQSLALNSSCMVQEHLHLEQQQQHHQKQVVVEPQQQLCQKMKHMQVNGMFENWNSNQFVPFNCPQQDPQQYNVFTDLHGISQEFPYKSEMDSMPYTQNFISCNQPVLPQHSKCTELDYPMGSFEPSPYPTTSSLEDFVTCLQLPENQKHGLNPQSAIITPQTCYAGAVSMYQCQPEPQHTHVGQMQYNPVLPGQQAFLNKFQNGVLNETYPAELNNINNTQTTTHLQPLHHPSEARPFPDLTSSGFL
esBAF inh: inhibitors of esBAF chromatin remodeling in mouse ES cells; Bmi1-luciferase knock-in reporter, 24 h; 100% = twice the neutral-well signal; reporter increase, % at 12.5 µM; 2% of 350,000 active; in the data active means activation above about 40%; inconclusive means no clear call, values can overlap the other calls;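 further: 0% = median of the plate's neutral control wells and 100% = double that signal; a rise in the Bmi1 reporter signal indicates esBAF inhibition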
Wnt act: activates Wnt/beta-catenin signaling in a reporter cell assay | activator, plate reader | activation, % at 9.35 µM | 1.2% of 300,000 active; in the data active means activation above about 30%, passing the limit was not always enough; inconclusive means no clear call, values can overlap the other calls;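 further: 0% = neutral control wells and 100% = positive control wells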
* = called active by the depositor. An excerpt weighted towards active compounds, which were near 4.2% of everything screened.

`CCCCCCSc1nsc(NC(C)=O)n1` gave FXN GAA850 act 6.7, MITF TRPM1 HTS 66.6, AHR act -0.5 and esBAF inh 59.7*.
CN(C)c1ccc(NC(=O)C(=O)C2C(=O)Nc3ccccc32)cc1 (stereo not given) was read as FXN GAA850 act 0.6, MITF TRPM1 HTS 19.7, AHR act 10.9, esBAF inh 26.3 and Wnt act 44.2*.
`Cc1ccc(NC(=O)COc2ccc3c(c2)CCC3)nc1` gave FXN GAA850 act 0.5, MITF TRPM1 HTS 93.9*, AHR act 12.6, esBAF inh 16.9 and Wnt act inconclusive.
`N#Cc1nc(COc2ccccc2)oc1N1CCCCC1` gave FXN GAA850 act 2.4, MITF TRPM1 HTS 41.9, AHR act 16.8, esBAF inh 60.0* and Wnt act 11.6.
`O=C(Nc1ccccc1)NC1CCCCC1` gave FXN GAA850 act 1.5, MITF TRPM1 HTS 25.7, AHR act 1.6 and esBAF inh 46.1*.
CC1CCC/C(=C\Nc2ccc(O)cc2)C1=O (stereo not given) was read as FXN GAA850 act 2.2, AHR act 7.4 and esBAF inh 33.0.
Screening O=C(C#Cc1cccc([N+](=O)[O-])c1)c1ccccc1 returned FXN GAA850 act -0.4, MITF TRPM1 HTS -81.4, AHR act 8.6 and esBAF inh -25.7.
Screening C[C@@H]1CCCCO[C@@H](CN(C)C(=O)c2ccccc2)[C@@H](C)CN([C@@H](C)CO)C(=O)c2cc(NS(=O)(=O)c3ccc(F)cc3)ccc2O1 returned esBAF inh -3.0.
`CCCCSc1nsc(NC(C)=O)n1` gave FXN GAA850 act 5.5, MITF TRPM1 HTS 91.2*, AHR act 2.5 and Wnt act 44.2*.
Screening COc1ccc2nc(Nc3ccccc3OC)sc2c1 returned FXN GAA850 act 4.8, MITF TRPM1 HTS 52.6, AHR act 22.4 and Wnt act 48.1*.
COc1cc(CNc2nc3c(C)cc(C)cc3s2)ccc1O was read as FXN GAA850 act 1.9, MITF TRPM1 HTS -1.1, AHR act 15.6, esBAF inh 3.4 and Wnt act -2.8.
Cc1cc(C)n(-c2nc3ccccc3c(=O)n2OCc2ccc(F)cc2)n1 was read as FXN GAA850 act 1.2, MITF TRPM1 HTS -17.3, AHR act 53.8*, esBAF inh 8.7 and Wnt act 3.4.
Cc1cc(C)n2nc(C(=O)NCCc3ccccc3)nc2n1 was read as FXN GAA850 act 3.6, MITF TRPM1 HTS 51.3, AHR act 28.4, esBAF inh 26.9 and Wnt act 14.3.
`C[C@@H]1CN([C@@H](C)CO)C(=O)c2cc(-c3cccc(C#N)c3)cnc2O[C@@H]1CN(C)Cc1cccnc1` gave esBAF inh -1.7.
Screening CCOc1ccc(NC(=S)Nc2cccc3ccccc23)cc1 returned FXN GAA850 act 2.6, MITF TRPM1 HTS 13.6, AHR act 66.2*, esBAF inh 32.9 and Wnt act 31.4*.
COc1ccc(OC)c(N/C(N)=N/c2nc(C)cc(C)n2)c1 was read as FXN GAA850 act -0.6, MITF TRPM1 HTS -9.1, AHR act 66.3*, esBAF inh -7.6 and Wnt act -1.9.
Cc1cccc2nc(CSc3nc4ccc([N+](=O)[O-])cc4[nH]3)cn12 was read as FXN GAA850 act 5.3, MITF TRPM1 HTS 3.1, AHR act 21.0 and Wnt act 1.3.
Screening C[C@@H]1CCCCO[C@@H](CN(C)S(=O)(=O)c2ccc(F)cc2)[C@H](C)CN([C@@H](C)CO)C(=O)c2cc(NC(=O)CCC(F)(F)F)ccc2O1 returned esBAF inh -2.8.
COc1ccc(S(=O)(=O)N(C)C[C@@H]2OCCCC[C@@H](C)Oc3ccc(NS(=O)(=O)c4ccccc4)cc3C(=O)N([C@@H](C)CO)C[C@@H]2C)cc1 was read as esBAF inh 15.4.
`c1cc(-c2cc3nc(NCC4CC4)ccn3n2)ccc1OCCN1CCOCC1` gave FXN GAA850 act 0.8, esBAF inh 45.9* and Wnt act 3.7.
COc1ccccc1NC(=O)c1ccc(Br)o1 was read as FXN GAA850 act 1.2, MITF TRPM1 HTS -13.9, AHR act 32.8, esBAF inh 7.4 and Wnt act 0.0.
CCC1CCCCN1C(=O)COC(=O)c1n[nH]c2ccccc12 (stereo not given) was read as FXN GAA850 act 1.5, MITF TRPM1 HTS 9.7, AHR act 0.1, esBAF inh 7.1 and Wnt act -1.5.
Cc1sc(NC(=S)NC(=O)c2ccco2)c(C(N)=O)c1C was read as FXN GAA850 act 2.8, MITF TRPM1 HTS 35.9, AHR act 2.4, esBAF inh 48.6* and Wnt act 24.5.
`COc1cc(Br)cc(/C=N/NC(=O)Cc2ccc(C(F)(F)F)cc2[N+](=O)[O-])c1O` gave FXN GAA850 act -1.2, MITF TRPM1 HTS -10.0, AHR act 50.5* and Wnt act -0.7.
NS(=O)(=O)c1ccc(CCNC(=O)c2ccccc2Cc2ccccc2)cc1 was read as FXN GAA850 act -0.5, MITF TRPM1 HTS -5.8, AHR act -3.2, esBAF inh 1.4 and Wnt act 30.8*.
Screening Cn1c(N)c(C(=O)N/N=C/c2ccccc2)sc1=S returned FXN GAA850 act 0.1, AHR act 100.6* and Wnt act -1.5.
For Nc1c2c(nc3ccc(Br)cc13)N(c1ccccc1)CC2 the results were FXN GAA850 act 6.7, MITF TRPM1 HTS 38.7, AHR act 76.0* and esBAF inh 15.8.
Screening CCN1CC=C2C(C#N)=C(N)C(C#N)(C#N)C(CCc3ccccc3)C2C1 (stereo not given) returned FXN GAA850 act 0.6, AHR act 46.6, esBAF inh 7.4 and Wnt act 0.8.
Screening COCC(=O)Nc1ccc2c(c1)C(=O)N(C)[C@@H]1CC[C@@H](CC(=O)NCC3CCCCC3)O[C@H]1CO2 returned esBAF inh -2.2.
For Cc1ccccc1-c1ccc([C@H]2[C@@H](CO)N3CCCCN(C(=O)NC4CCCC4)C[C@H]23)cc1 the results were esBAF inh -4.0.
COc1ccc(NC(=O)Nc2ccc3c(c2)C(=O)N([C@H](C)CO)C[C@@H](C)[C@H](CN(C)C(=O)NC2CCCCC2)OCCCC[C@H](C)O3)cc1 was read as esBAF inh 5.6.
`CC(C)(c1ccccc1)c1ccc(OCc2ccc(C(=O)O)o2)cc1` gave FXN GAA850 act 7.5, MITF TRPM1 HTS 88.0*, esBAF inh -2.3 and Wnt act 38.2*.
Screening Brc1cnc2nc(SC/C=C/c3ccccc3)[nH]c2c1 returned FXN GAA850 act 1.7, AHR act 3.3 and Wnt act 9.6.
For Cc1noc(C)c1NC(=O)N(C)C[C@H]1OCc2ccccc2-c2ccccc2C(=O)N([C@@H](C)CO)C[C@@H]1C the results were esBAF inh 0.5.
O=C(C[C@H]1C[C@@H]2c3cc(NC(=O)C4CCC4)ccc3O[C@@H]2[C@H](CO)O1)NCCc1ccccc1 was read as esBAF inh -0.6.
CC(=O)Nc1ccc(S(=O)(=O)NC2=C(N3CCN(c4ccc(F)cc4)CC3)C(=O)c3ccccc3C2=O)cc1 was read as FXN GAA850 act -1.9, MITF TRPM1 HTS -48.0, AHR act 84.6* and Wnt act -1.1.
`CN(C)CCCNc1oc(-c2ccccc2)nc1C#N` gave FXN GAA850 act -0.3, MITF TRPM1 HTS 0.2, AHR act 0.8 and esBAF inh 3.9.
